The full list was thinned out, with hits kept by preference.
HIV RNase H inh-1: inhibitors of HIV-1 reverse transcriptase RNase H | inhibition, % at 10 µM | 65,000 tested, 1.9% active | AID 565 | RT-RNase H RNA/DNA duplex cleavage, fluorescence | P04585; in the data active means inhibition above about 50%
RmlCD inh mix: mixture blocks RmlC and RmlD coupled enzyme activity. RmlC/RmlD coupled enzyme inhibition, 384-well mixture HTS. inhibition, % at 5.5 µM. 110,000 tested, 0.39% active; in the data active means inhibition above about 30%, passing the limit was not always enough; inconclusive means no clear call, values can overlap the other calls
HIV RNase H inh-2: confirmation of HIV-1 reverse transcriptase RNase H inhibitors. 1,000 tested, 39% active. Recombinant RT RNase H, fluorescent RNA/DNA duplex cleavage. shares compounds with HIV RNase H inh-1. inhibition, % at 10 µM; in the data active means inhibition above about 48%; inconclusive means no clear call, values can overlap the other calls
Numbers stand for hits.

How did c1ccc2sc(SN3CCOCC3)nc2c1 do in these assays?
HIV RNase H inh-1: 79.2; RmlCD inh mix: inactive; HIV RNase H inh-2: inactive

What do the screens show for `O=C(C1CCCN(S(=O)(=O)c2cccc3nsnc23)C1)N1CCN(c2ccccn2)CC1` (stereo not drawn)?
HIV RNase H inh-1: inactive; RmlCD inh mix: inactive

What do the screens show for `COc1ccc(C[C@H]2COC(=O)[C@@H]2Cc2ccc(OC3OC(CO)C(O)C(O)C3O)c(OC)c2)cc1OC` (stereo partly drawn)?
RmlCD inh mix: inactive

What do the screens show for `Cc1cc(C)c(C#N)c(SCC(=O)C(C)(C)C)n1`?
RmlCD inh mix: inactive

What do the screens show for `CC(C)CC(c1nnnn1Cc1cccs1)N1CCN(c2nc3ccccc3s2)CC1` (stereo not drawn)?
RmlCD inh mix: inactive

How did O=C(COC(=O)Cc1ccc(S(=O)(=O)N2CCOCC2)s1)Nc1ccc2c(c1)OCO2 do in these assays?
RmlCD inh mix: inactive

Results for COCCN(C(=O)c1cccc(OC)c1)c1nnc(-c2ccncc2)s1 ?
HIV RNase H inh-1: inactive; RmlCD inh mix: inactive

How did O=C(O)c1sccc1SCc1ccc(Cl)c(Cl)c1 do in these assays?
RmlCD inh mix: inactive

Results for O=C(NCc1ccccc1)c1c(O)c2cccc3c2n(c1=O)CCC3 ?
HIV RNase H inh-1: inactive; RmlCD inh mix: inactive

Results for c1ccc(Cc2nn3c(Cn4nnc5ccccc54)nnc3s2)cc1 ?
HIV RNase H inh-1: 74; HIV RNase H inh-2: 68

How did Cc1ccc(N2C(=O)c3n[nH]c(C)c3C2c2cccnc2)cc1 (stereo not drawn) do in these assays?
HIV RNase H inh-1: inactive; RmlCD inh mix: inactive

How did CCOC(=O)N1CCN(C(=O)c2ccc3nc4ccsc4c(=O)n3c2)CC1 do in these assays?
HIV RNase H inh-1: inactive

What do the screens show for `N#Cc1c(C(F)(F)F)cc(-c2ccccc2)[nH]c1=O`?
RmlCD inh mix: inactive

Results for COc1ccc(C)cc1NC(=O)c1cnc2n(c1=O)CCS2 ?
HIV RNase H inh-1: inactive; RmlCD inh mix: inactive

What do the screens show for `Cc1cc2c(cc1C)/C(=C\C(N)=O)NC(C)(C)C2`?
HIV RNase H inh-1: inactive; RmlCD inh mix: inactive

How did COc1cccc(-c2cc(C(F)(F)F)n3nc(N)nc3n2)c1 do in these assays?
HIV RNase H inh-1: inactive; RmlCD inh mix: inactive

Results for CCCCC(CC)Cn1c2nc3ccccc3nc2c2c(=N)oc(C)nc21 (stereo not drawn) ?
HIV RNase H inh-1: 68; HIV RNase H inh-2: 65

Results for CC(C)Cn1c(N)c(C(=O)COC(=O)c2cc(-c3ccco3)nc3ccccc23)c(=O)n(C)c1=O ?
HIV RNase H inh-1: 86.4; HIV RNase H inh-2: inconclusive

Results for Brc1ccccc1-c1nnc2sc(Cc3ccccc3)nn12 ?
HIV RNase H inh-1: inactive; RmlCD inh mix: inactive

Results for CC1(C)CC(=O)C(C=NCCN2CCN(C(=O)Cc3ccccc3)CC2)=C(O)C1 ?
HIV RNase H inh-1: inactive; RmlCD inh mix: inactive

How did Cc1cc(C)c2oc(-c3ccc(Cl)c(NC(=O)c4ccc(C#N)cc4F)c3)nc2c1 do in these assays?
HIV RNase H inh-1: 90.5; HIV RNase H inh-2: 73.0

What do the screens show for `O=[N+]([O-])c1cccc(N=NN(CCO)c2cccc([N+](=O)[O-])c2)c1`?
RmlCD inh mix: inactive

How did C=CCNc1nc(C2(C)CC3(CC(C)(C)OC3=O)C(=O)O2)cs1 (stereo not drawn) do in these assays?
HIV RNase H inh-1: 57; RmlCD inh mix: inactive; HIV RNase H inh-2: inactive

What do the screens show for `CCC(=O)c1cc2c(C)cc(=O)oc2c(C)c1O`?
HIV RNase H inh-1: inactive; RmlCD inh mix: inactive

What do the screens show for `CCCc1cc(C(=O)Nc2sc(C(C)=O)c(C)c2C(=O)OCC)no1`?
HIV RNase H inh-1: 68; RmlCD inh mix: inactive; HIV RNase H inh-2: inconclusive

Results for CC(=O)n1c2c(c3ccccc31)OC(N)=C(C#N)C2c1ccc(C(C)C)cc1 (stereo not drawn) ?
RmlCD inh mix: inactive

How did COc1ccc(NS(=O)(=O)c2ccc(Br)s2)cc1OC do in these assays?
HIV RNase H inh-1: inactive; RmlCD inh mix: inactive

How did Cc1cc(-c2nc3c4c5c(sc4[nH]c(=O)n3n2)CCC5)c(C)o1 do in these assays?
HIV RNase H inh-1: 80.8; RmlCD inh mix: inactive; HIV RNase H inh-2: inconclusive

How did CC1(C)CC(=O)C(C(c2ccco2)C2C(=O)CC(C)(C)CC2=O)C(=O)C1 do in these assays?
HIV RNase H inh-1: 69.4; RmlCD inh mix: inactive; HIV RNase H inh-2: inactive

What do the screens show for `Cc1noc(C)c1COC(=O)c1ccc2c(c1)S(=O)(=O)c1ccccc1C2=O`?
HIV RNase H inh-1: inactive; RmlCD inh mix: inactive

What do the screens show for `COCCNC(=O)C(c1ccc(C)o1)N(C(=O)c1snc(C(N)=O)c1N)c1ccc(C)c(C)c1` (stereo not drawn)?
HIV RNase H inh-1: inactive; RmlCD inh mix: inactive

What do the screens show for `COCCn1c(C)cc(C(=O)CSc2ccc(NC(C)=O)cc2)c1C`?
HIV RNase H inh-1: inactive; RmlCD inh mix: inactive

What do the screens show for `CCc1cc(C(=O)Cc2ccc(F)cc2)c(O)cc1O`?
HIV RNase H inh-1: inactive

How did Cc1ccc(-n2nc(C)c3c2NC(=O)CSC3c2ccc3c(c2)OCO3)cc1 (stereo not drawn) do in these assays?
HIV RNase H inh-1: 60.0; RmlCD inh mix: inactive; HIV RNase H inh-2: 64.4

Results for O=C(NCCO)c1nc(NCCO)c2ccccc2n1 ?
HIV RNase H inh-1: inactive; RmlCD inh mix: inactive

Results for CCc1cccc(C)c1NC(=O)C1C2CCC(O2)C1C(=O)O (stereo not drawn) ?
HIV RNase H inh-1: inactive; RmlCD inh mix: inactive

Results for O=C(O)/C=C/c1ccc(O)c(O)c1 ?
HIV RNase H inh-1: 73.6; RmlCD inh mix: inactive; HIV RNase H inh-2: 75.8

How did Cc1cc(NC(=O)Cc2cccs2)no1 do in these assays?
HIV RNase H inh-1: 73.5; HIV RNase H inh-2: inactive

What do the screens show for `O=C(CN1C(=O)COc2ccccc21)N(Cc1ccccc1)Cc1ccccn1`?
HIV RNase H inh-1: 84; RmlCD inh mix: inactive; HIV RNase H inh-2: inactive

Results for Cn1c(=O)c2c(nc(N3CCCCCC3)n2CC(O)COc2ccccc2)n(C)c1=O (stereo not drawn) ?
HIV RNase H inh-1: inactive; RmlCD inh mix: inactive

How did CCCCc1nc2ccccc2c(C(=O)O)c1C do in these assays?
HIV RNase H inh-1: inactive; RmlCD inh mix: inactive

What do the screens show for `CCOC(=O)C1C(=O)NCC2CCCC21` (stereo not drawn)?
HIV RNase H inh-1: inactive; RmlCD inh mix: inactive

Results for COCCSc1ccccc1C(=O)Nc1cc(C)on1 ?
HIV RNase H inh-1: 80; RmlCD inh mix: inactive; HIV RNase H inh-2: 63

Results for CC1Oc2ccccc2N(Cc2ccccc2F)C1=O (stereo not drawn) ?
HIV RNase H inh-1: 89.8; RmlCD inh mix: inactive; HIV RNase H inh-2: inactive

How did O=C(CN1CCN(S(=O)(=O)c2ccc(Cl)cc2)CC1)Nc1ccc2c(c1)OCCO2 do in these assays?
HIV RNase H inh-1: inactive; RmlCD inh mix: inactive

What do the screens show for `O=C(Nc1ccc2c(c1)OCO2)C1CCCCN1S(=O)(=O)c1ccccc1` (stereo not drawn)?
RmlCD inh mix: inactive

How did Cc1c(NC(=O)c2ccc3c(c2)OCO3)cccc1-c1nc2ccccc2o1 do in these assays?
HIV RNase H inh-1: inactive; RmlCD inh mix: inactive

Results for CC(=O)N(Cc1cc(=O)[nH]c2ccccc12)c1cccc(C)c1 ?
HIV RNase H inh-1: 82; RmlCD inh mix: inactive; HIV RNase H inh-2: 67

What do the screens show for `O=C(Nc1cnn(Cc2ccc(F)cc2)c1)c1cc2nc(-c3ccco3)cc(C(F)(F)F)n2n1`?
HIV RNase H inh-1: 58.6; RmlCD inh mix: inconclusive; HIV RNase H inh-2: inactive

How did COc1cccc(NC(=O)CNC(C)CCC(C)C)c1 (stereo not drawn) do in these assays?
HIV RNase H inh-1: inactive; RmlCD inh mix: inactive

Results for COc1ccc(C2CC(c3ccccc3)=NN2c2ccc(/C=N/NC(=O)c3ccncc3)cc2)cc1 (stereo not drawn) ?
RmlCD inh mix: inactive

Results for Cc1ccc(-c2nc3ccccc3o2)cc1NC(=O)c1ccc2c(c1)OCO2 ?
HIV RNase H inh-1: 62; RmlCD inh mix: inactive; HIV RNase H inh-2: inactive
